HADH2 inh: blocks human hydroxyacyl-CoA dehydrogenase type II. Q99714. recombinant HADH2, NADH fluorescence, beta-hydroxybutyryl-CoA. Potency, µM (series often up to 57.1 µM), for inactives: top-dose activity change, negative = inhibition, hits mostly inhibitors. 73,000 tested, 3.4% active. AID 886; also: potency is read from the fitted curve at half-maximal effect; % is scaled to controls: 0 for no effect and ±100 for the full control effect; nearly all actives have a fitted effect of over 60% in size
Target sequence (Q99714 whole entry, looked up, one chain of several): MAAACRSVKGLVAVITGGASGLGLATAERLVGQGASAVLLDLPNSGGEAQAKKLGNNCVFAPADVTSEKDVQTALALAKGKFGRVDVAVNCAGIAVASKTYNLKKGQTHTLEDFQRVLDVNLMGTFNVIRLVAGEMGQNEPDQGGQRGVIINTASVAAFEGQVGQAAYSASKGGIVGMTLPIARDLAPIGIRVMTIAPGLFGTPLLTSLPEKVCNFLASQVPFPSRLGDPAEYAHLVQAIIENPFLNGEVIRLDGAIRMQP
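NADH fluorescence (ex 360/em 450 nm) read every 30 s for 4 min; activity taken as last-minus-first time point difference. Enzyme 20 nM, NAD+ 1 mM, beta-hydroxybutyryl-CoA 90 uM, pH 9.0 Tris buffer.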
A350 fluor: A350 region autofluorescence; Compound autofluorescence, 340/450 nm, Alexa 350 dye-equivalents; stronger effect = higher value; max dye-equivalent concentration, M; AID 590; 59,000 tested, 11% active; in the data active = max dye-equivalent concentration above about 10 nM; inconclusive = mostly about 1.1 nM to 9.6 nM
AID923: qHTS Assay for Allosteric/Competitive Inhibitors of Caspase-1: Spectroscopic Profiling in AFC Spectral Region; Potency, µM (doses to about 57.5 µM), for inactives: top-dose fluorescence increase, usual class: activators; 75,000 tested, 1.1% active; compound fluorescence, AFC spectral region (405/520 nm); AID 923, 2007; also: potency is read from the fitted curve at half-maximal effect; 0% is about no effect
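Compound autofluorescence profiled at 405 nm ex/520 nm em during kinetic caspase 1 run (50 nM enzyme, 5 uM Ac-WEHD-AFC, HEPES pH 7.5, 10 mM DTT). Titration up to 57 uM; baseline from regression intercept, normalized to AFC standard curve.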
4MU fluor: 4-MU region autofluorescence | 59,000 tested, 11% active | max dye-equivalent concentration, M | compound autofluorescence, 340/450 nm, 4-MU equivalents; stronger effect = higher value; in the data active = max dye-equivalent concentration above about 10 nM; inconclusive = mostly about 1.1 nM to 9.6 nM
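Intrinsic fluorescence at 340/450 nm (ex/em) was read after 15 min at room temperature in pH 8.0, 100 mM Tris. Each compound concentration expressed as 4-MU-equivalent concentration from a six-point 4-MU standard series on each plate.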
HSD17B inh: HSD17B dehydrogenase inhibition; Q99714; recombinant HSD17B10, NADH fluorescence kinetic; Potency, µM (doses to about 57.1 µM), inactives show at the top dose activity change, negative = inhibition, hits mostly inhibitors; 75,000 tested, 7.6% active;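 also: the protocol describes HADH2 (HSD17B10) and not the HSD17B4 of the title; potency is read from the fitted curve at half-maximal effect; % is scaled to controls: 0 for no effect and ±100 for the full control effect; nearly all actives have a fitted effect of over 70% in size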
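Activity followed as NADH fluorescence increase (ex 360, em 450 nm) every 30 seconds for 4 min, using final 90 uM beta-hydroxybutyryl CoA and 1 mM NAD+. Recombinant His-tagged enzyme, 20 nM, pH 9.0 Tris buffer, 15 min compound preincubation.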
GBA mod: alters purified human glucocerebrosidase activity; P04062; AID 360; 48,000 tested, 1.1% active; Potency, µM; purified enzyme, resorufin glucoside fluorescence (screen aimed at inhibitors), 20 min; in the data active = potency below about 15 µM; inconclusive = mostly about 16 µM to 33 µM;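 also: potency is read from the fitted curve at half-maximal effect; the screen sought inhibitors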
Target sequence (P04062 whole entry, looked up): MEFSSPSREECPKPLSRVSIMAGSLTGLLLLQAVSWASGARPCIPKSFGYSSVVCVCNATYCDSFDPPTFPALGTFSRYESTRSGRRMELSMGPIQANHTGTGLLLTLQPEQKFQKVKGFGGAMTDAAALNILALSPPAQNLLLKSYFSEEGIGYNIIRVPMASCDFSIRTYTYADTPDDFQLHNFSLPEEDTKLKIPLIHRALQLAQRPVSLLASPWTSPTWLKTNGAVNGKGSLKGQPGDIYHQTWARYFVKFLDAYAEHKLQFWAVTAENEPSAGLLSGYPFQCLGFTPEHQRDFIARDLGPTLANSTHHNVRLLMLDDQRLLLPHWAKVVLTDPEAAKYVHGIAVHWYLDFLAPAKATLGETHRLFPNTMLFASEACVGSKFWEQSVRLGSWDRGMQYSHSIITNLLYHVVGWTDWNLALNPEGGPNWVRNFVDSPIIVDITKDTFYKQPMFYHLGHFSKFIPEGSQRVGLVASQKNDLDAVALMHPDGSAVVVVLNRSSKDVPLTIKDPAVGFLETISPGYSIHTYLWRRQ
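Compounds titrated against 0.2 nM normal enzyme, 30 uM resorufin beta-D-glucopyranoside substrate, citrate/phosphate buffer with taurocholate and tween-20, pH 5.9. Reaction ran 20 min at room temperature; fluorescence (Ex 548/Em 600) gave AC50.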
* hit, by the source's call; i = inactive; ? = inconclusive; nt = not tested or not shown; ! = repeats disagree; [ ] = dose if it differs, or a comment. Hits are enriched below; roughly 13% of the tested compounds scored in any of these assays. Unless noted, calls follow the shape of the dose curve; as a rule, active = well fitted curve in the direction sought with a large enough effect; inconclusive = small, poorly fitted or top-dose-only effect, or another doubt; inactive = no such curve, though single readings can be large; an effect the other way counts as inactive or inconclusive.

SMILES	HADH2 inh	A350 fluor	AID923	4MU fluor	HSD17B inh	GBA mod
CC[C@@H](CO)NC(=O)[C@H]1C=C2c3cccc4[nH]cc(c34)C[C@H]2N(C)C1	32µM*	nt	13%	nt	32µM*	nt
C[C@@H]1O[C@H]1P(=O)(O)O	-6%	i	-4%	i	5%	nt
CC(C)(C)NC[C@H](O)c1ccccc1Cl	-11%	i	-2%	i	-2%	nt
CCOC(=O)c1c(-c2ccc(OC)cc2)oc2ccc(OC(=O)N(C)C)cc12	i	3.5e-07M*	0%	4.2e-07M*	25µM*	>77
CN1CC(CO)=C[C@H]2c3cccc4[nH]cc(c34)C[C@H]21	nt	nt	12%	nt	?	nt
CC(C)Br	-8%	nt	-2%	nt	6%	nt
COc1ccc2c(c[n+](C)c3c4cc5c(cc4ccc23)OCO5)c1OC	20µM*	i	-3%	i	25µM*	nt
CN1CCN(c2ccc3nc(-c4ccc5nc(-c6ccc(O)cc6)[nH]c5c4)[nH]c3c2)CC1	-29%[11.4 µM]	1.8e-08M*	1%[11.5 µM]	1.7e-08M*	3.2µM*	nt
C[C@H]1CC[C@]2(NC1)O[C@@H]1C[C@@H]3[C@@H]4CC=C5C[C@H](O)CC[C@@]5(C)[C@H]4CC[C@@]3(C)[C@H]1[C@@H]2C	8%	i	nt	i	nt	nt
CCN1C[C@@]2(COC(=O)c3ccccc3N3C(=O)C[C@H](C)C3=O)CC[C@H](OC)[C@@]34[C@@H]5CC6[C@@H](OC)C[C@@](O)([C@H]5[C@H]6OC)C(O)([C@@H]13)[C@@H](OC)[C@H]24	6%	i	nt	i	nt	nt
Oc1cccc2cccnc12	-12%[11.4 µM]	4.2e-08M*	-2%[11.5 µM]	3.8e-08M*	-21%[11.4 µM]	nt
COc1cc2cc(c1Cl)N(C)C(=O)C[C@H](OC(=O)C(C)C)[C@]1(C)O[C@@H]1[C@@H](C)[C@H]1C[C@](O)(NC(=O)O1)[C@@H](OC)/C=C\C=C(\C)C2	12%[11.4 µM]	i	0%[11.5 µM]	i	0%[11.4 µM]	nt
Clc1ccc(N2C[C@H]3CC[C@@H](C2)N3)nn1	-9%	i	0%	i	2%	nt
CO[C@@H](C)[C@](O)(C(=O)OC1=CCN2CC[C@H](O)[C@H]12)C(C)C	10%	i	nt	i	nt	nt
CC1(C)[C@@H]2CC[C@]1(C)CN(CCC[N+](C)(C)C)C2	12%[11.4 µM]	i	-4%[11.5 µM]	i	-3%[11.4 µM]	nt
CC(=O)[C@@H]1CC[C@@H]2[C@@H]3CC=C4C[C@H](OS(=O)(=O)O)CC[C@@]4(C)[C@H]3CC[C@]21C	?	i	-2%	i	?	nt
CC[C@H](CO)NC(=O)[C@H]1C=C2c3cccc4[nH]cc(c34)C[C@@H]2N(C)C1	16µM*	4.7e-08M*	3%[25.7 µM]	5.2e-08M*	13µM*	nt
[Cl-].[Cl-].[Hg+2]	0.25µM*	nt	-2%	nt	0.13µM*	nt
[Cd+2].[Cl-].[Cl-]	nt	nt	-3%	nt	-9%	nt
CC[C@@H]1CN2CCc3cc(OC)c(OC)cc3[C@@H]2C[C@@H]1C[C@H]1NCCc2cc(OC)c(OC)cc21	nt	nt	-1%	nt	-5%	nt
C[C@@H](CO)NC(=O)[C@H]1C=C2c3cccc4[nH]cc(c34)C[C@H]2N(C)C1	40µM*	?	nt	?	nt	nt
CN(C)c1ccc2c(c1)N=C(c1ccco1)OP2(=S)N1CCOCC1 (configuration not stated)	7.9µM*	i	0%	i	?	>77
CCOP(=S)(OCC)Oc1ccc([N+](=O)[O-])cc1	?	nt	-1%	nt	-8%	nt
Oc1ccc([C@H](O)[C@@H]2CCCCN2)cc1O	1µM*	?	-4%[11.5 µM]	i	12%[11.4 µM]	nt
CC(C)[C@@]1(NC(=O)[C@@H]2C=C3c4cccc5[nH]cc(c45)C[C@@H]3N(C)C2)O[C@]2(O)[C@H]3CCCN3C(=O)[C@H](Cc3ccccc3)N2C1=O	?	?	nt	1.2e-08M*	nt	nt
SMILES	HADH2 inh	A350 fluor	AID923	4MU fluor	HSD17B inh	GBA mod
Cc1c(N=Cc2c(O)n(CCc3ccc(F)cc3)c(=O)[nH]c2=O)c(=O)n(-c2ccccc2)n1C	nt	4.4e-08M*	nt	6.1e-08M*	nt	nt
CCN(CC)C(=O)N[C@@H]1C=C2c3cccc4[nH]cc(c34)C[C@@H]2N(C)C1	25µM*	6e-08M*	nt	6.1e-08M*	nt	nt
O=C1CCc2c(ccc3ccccc23)O1	40µM*	nt	3%	nt	25µM*	nt
O=c1[nH]c(=O)n(-c2cccc(Cl)c2)c(O)c1C=NCCN1CCCCC1	nt	i	nt	i	nt	nt
CC(=NCCC1=CCCCC1)c1c(O)n(C)c(=O)n(C)c1=O	0%	i	0%	i	-5%	>77
CN[C@H]1[C@H](C)O[C@@H](O[C@@H]2C/C=C(/C)C/C(C)=C\C=C/CC[C@@H](C)CNC(=O)/C=C\C=C/[C@H]2C)C[C@@H]1O	11%[11.4 µM]	i	nt	i	nt	nt
ClC(Cl)C(Cl)Cl	-13%	nt	3%	nt	4%	nt
CN1C[C@H](CO)C=C2c3cccc4[nH]cc(c34)C[C@@H]21	13µM*	3.9e-08M*	5%[25.7 µM]	4.3e-08M*	13µM*	nt
CS(=O)(=O)O[C@H]1CN2CCC1CC2	9%[11.4 µM]	i	4%[11.5 µM]	i	6%[11.4 µM]	nt
CCC(CO)NC(=O)C1C=C2c3cccc4[nH]cc(c34)CC2N(C)C1 (configuration not stated)	nt	nt	7%	nt	25µM*	nt
Nn1cnnc1	-1%	nt	0%	nt	-2%	nt
CC(C)(C)n1c(O)c(C=Nc2ccc3c(c2)CCC3)c(=O)[nH]c1=O	-2%	4.7e-08M*	-1%	5e-08M*	0%	11*
C[n+]1c(/C=C\c2ccc(O)c3ncccc23)[se]c2ccccc21	?	i	3%[11.5 µM]	i	?	nt
CC(=NCCO)c1c(O)n(C)c(=O)n(C)c1=O	nt	1.2e-08M*	nt	?	nt	nt
O=c1[nH]c(=O)n(CCc2ccc(F)cc2)c(O)c1C=NCCCN1CCOCC1	0%	?	-1%	?	-7%	>77
C[C@H](CC(C#N)(c1ccccc1)c1ccccc1)N1CCCCC1	10%[11.4 µM]	i	1%[11.5 µM]	i	13%[11.4 µM]	nt
CCC(=Nc1ccc2c(c1)CCC2)c1c(O)n(C)c(=O)n(C)c1=O	?	1.9e-08M*	1%	2.6e-08M*	3%	>77
CC[C@@H](CO)NC(=O)[C@@H]1C=C2c3cccc4c3c(cn4C)C[C@H]2N(C)C1	nt	1.3e-07M*	nt	1.1e-07M*	nt	nt
CN1C[C@H](CNC(=O)OCc2ccccc2)C[C@H]2c3cccc4c3c(cn4C)C[C@@H]21	4%	i	1%	i	-5%	nt
c1ccc(CN2CCC3(CCNCC3)CC2)cc1	18%	i	-1%	i	6%	nt
CC(C)[C@@]1(NC(=O)[C@@H]2C[C@H]3c4cccc5[nH]cc(c45)C[C@@H]3N(C)C2)O[C@@]2(O)[C@H]3CCCN3C(=O)[C@H](Cc3ccccc3)N2C1=O	-18%	nt	2%	nt	-15%	nt
CCCCCCn1c(O)c(C=NCCN2CCCCC2)c(=O)[nH]c1=O	nt	1.5e-08M*	nt	1.1e-08M*	nt	nt
CN(C)Cc1c[nH]c2ccccc12	?	?	-1%	?	32µM*!	nt
